Active and inactive are the calls of the source.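 The calls were made as follows, unless noted: active = compounds whose cell count with miR-34 switched on is under 0.7 times the count with it off; inactive = the rest.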
Columns and labels:
[1] = sensitizers of A549 cells to miR-34 induction, primary screen, imaging, A549 dox-inducible miR-34, nuclei and caspase counts (AID 1347080); details: A549 miR-34 inducible, Hoechst nuclei count, 48 h; also: test concentration not given here
[2] = viability rescue of complex I mutant cybrids, primary screen, cell-based, galactose medium, ATP luminescence (AID 1645843;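 active = z-score of at least 1.8 in each of two replicates, scored against plate mean and spread of sample wells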;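 also: positive z means more ATP and so rescue of galactose-driven cybrid death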); details: complex I mutant cybrid cells, 72 h, stronger effect = higher value
[3] = stronger effect = lower value, cell number ratio, induced over uninduced
[4] = measured here: relative caspase fold change +Dox/-Dox
[5] = measured here: total cells with miR-34 induction, stronger effect = lower value
[6] = measured here: total cells without miR-34 induction

Structure (SMILES) | fold change [1, 3] | fold change [1, 4] | cell count [1, 5] | cell count [1, 6] | z-score [2]
COC1OC2O[C@@]3(C)CCC4C(C)CCC(C1C)[C@@]24OO3 (stereo not given in full) | 0.961 (inactive) | 0.771 | 9270 | 9650 | -0.035 (inactive)
C#C[C@]1(O)CCC2C3CCC4=CC(=O)CCC4C3CC[C@@]21CC (stereo not given in full) | 0.905 (inactive) | 1.25 | 8490 | 9390 | 0.65 (inactive)
O=C1C2CCCCC2C(=O)N1CCCCN1CCN(c2nsc3ccccc23)CC1 (stereo not given) | 0.926 (inactive) | 1.74 | 7810 | 8440 | -1.79 (inactive)
C=C1C(=CC=C2CCC[C@@]3(C)C2CCC3C(C)CCCC(C)(C)O)CC(O)CC1O (stereo not given in full) | 0.912 (inactive) | 1.66 | 9420 | 10300 | -1.52 (inactive)
C=CCC1C=C(C)CC(C)CC(OC)C2O[C@@](O)(C(=O)C(=O)N3CCCCC3C(=O)OC(C(C)=CC3CCC(O)C(OC)C3)C(C)C(O)CC1=O)C(C)CC2OC (stereo not given in full) | 1.03 (inactive) | 1.03 | 5920 | 5760 | 0.96 (inactive)
NC(C(=O)NC1C(=O)N2C(C(=O)O)=C(CSc3cn[nH]n3)CSC12)c1ccc(O)cc1 (stereo not given) (tested in a mixture with another compound) | 0.899 (inactive) | 1.68 | 9710 | 10800 | 0.555 (inactive)
CC#C[C@]1(O)CCC2C3CCC4=CC(=O)CCC4=C3C(c3ccc(N(C)C)cc3)C[C@@]21C (stereo not given in full) | 0.84 (inactive) | 0.861 | 5600 | 6670 | -0.035 (inactive)
CC(CCC(=O)O)C1CCC2C3C(=O)CC4CC(=O)CC[C@]4(C)C3CC(=O)[C@]12C (stereo not given in full) | 0.951 (inactive) | 0.625 | 9350 | 9830 | 0.29 (inactive)
CN1CCc2cc(Cl)c(O)cc2C(c2ccccc2)C1 (stereo not given) | 0.944 (inactive) | 0.98 | 8780 | 9300 | 0.39 (inactive)
Nc1ncnc2c1ncn2C1OC(CO)CC1O (stereo not given) | 0.896 (inactive) | 2.91 | 8910 | 9950 | -0.825 (inactive)
C[C@]12C=CC(=O)C=C1CCC1C2C(O)C[C@@]2(C)C1CC[C@]2(O)C(=O)COC(=O)CCC(=O)O (stereo not given in full) | 0.962 (inactive) | 2.02 | 7550 | 7850 | 1.77 (inactive)
CCN1CCCC1CNC(=O)c1c(O)c(Cl)cc(Cl)c1OC (stereo not given) | 1.02 (inactive) | 1.39 | 9680 | 9480 | 0.65 (inactive)
CCC(C)C(=O)OC1CC(O)C=C2C=CC(C)C(CCC(O)CC(O)CC(=O)O)C21 (stereo not given) | 0.961 (inactive) | 1.91 | 10300 | 10800 | 0.5 (inactive)
CN(C)C1C(=O)C(C(=O)NCN2CCCC2)=C(O)[C@@]2(O)C(=O)C3=C(O)c4c(O)cccc4[C@@](C)(O)C3CC12 (stereo not given in full) | 0.983 (inactive) | 1.25 | 8500 | 8650 | 0.465 (inactive)
[Cl-].[Cl][Pt].[NH2-].[NH2-].c1ccncc1 | 0.987 (inactive) | 0.925 | 9550 | 9680 | -1 (inactive)
COc1cc(CNC(=O)CCCCC=CC(C)C)ccc1O | 0.954 (inactive) | 2.14 | 9660 | 10100 | 0.315 (inactive)
CC(=O)OC1CC2CCC3C(CCC4(C)C3CC([N+]3(C)CCCCC3)C4OC(C)=O)C2(C)CC1[N+]1(C)CCCCC1 (stereo not given) | 0.885 (inactive) | 2.7 | 8890 | 10000 | 0.825 (inactive)
O=c1cnn(C2OC(CO)C(O)C2O)c(=O)[nH]1 (stereo not given) | 1.77 (inactive) | 0.641 | 1880 | 1060 | -0.74 (inactive)
OCC1OC(n2cnc3c(NC4CCCC4)nc(Cl)nc32)C(O)C1O (stereo not given) | 0.88 (inactive) | 1.42 | 9520 | 10800 | 1.5 (inactive)
CC1COc2c(C3(N)CC3)c(F)cc3c(=O)c(C(=O)O)cn1c23 (stereo not given) | 0.951 (inactive) | 1.6 | 9830 | 10300 | 0.395 (inactive)
OCC1OC(n2cnc3c(NC4CCCC4O)ncnc32)C(O)C1O (stereo not given) | 0.907 (inactive) | 0.906 | 9400 | 10400 | 0.73 (inactive)
CC1CN(CCCn2c3ccccc3c3ccccc32)CC(C)N1 (stereo not given) | 0.806 (inactive) | 1.22 | 6730 | 8340 | -1.61 (inactive)
CN1C(=O)CCC1c1cccnc1 (stereo not given) | 0.988 (inactive) | 2.52 | 9830 | 9950 | 0.965 (inactive)
O=C(OC1CC2CC3CC(C1)N2CC3=O)c1c[nH]c2ccccc12 (stereo not given) | 0.871 (inactive) | 2.24 | 8970 | 10300 | 0.88 (inactive)
CC[C@]1(O)CC2CN(CCc3c([nH]c4ccccc34)[C@@](C(=O)OC)(c3cc4c(cc3OC)N(C=O)C3[C@@](O)(C(=O)OC)C(OC(C)=O)[C@]5(CC)C=CCN6CC[C@]43C65)C2)C1 (stereo not given in full) | 0.746 (inactive) | 1.38 | 1340 | 1800 | -1.05 (inactive)
C=CCc1ccccc1OCC(O)CN[C@]1(C)CCC[C@H](C(C)(C)NC(=O)CBr)C1 (stereo not given in full) | 0.814 (inactive) | 1.93 | 70 | 86 | -1.52 (inactive)
CC1CC2C3CCC4=CC(=O)C=C[C@]4(C)[C@@]3(F)C(O)C[C@]2(C)C1C(=O)CO (stereo not given in full) | 0.805 (inactive) | 1.08 | 6880 | 8550 | 1.76 (inactive)
CC1CNc2c(cccc2S(=O)(=O)NC(CCCN=C(N)N)C(=O)N2CCC(C)CC2C(=O)O)C1 (stereo not given) | 0.968 (inactive) | 1.83 | 10100 | 10500 | 0.935 (inactive)
CCC(C)C(=O)OC1CCC=C2C=CC(C)C(CCC3CC(O)CC(=O)O3)C21 (stereo not given) | 0.968 (inactive) | 0.887 | 1480 | 1530 | -0.74 (inactive)
